# Pf apPOL block: Pf-apPOL inhibitors, biochemical, fluorescence | Plasmodium falciparum apicoplast DNA polymerase (apPOL) | Recombinant Pf-apPOL, molecular beacon fluorescence, 1.5 h | inhibition, % at 10 µM | 210,000 tested, 0.25% active
# mHTT CaM bind: mutant huntingtin-calmodulin interaction inhibitors – biochemical, AlphaScreen, primary screen; AlphaScreen His-mHTT/GST-CaM binding, luminescence; P42858; 190,000 tested, 3.6% active; inhibition, % at 15 µM
# Numbers stand for hits; - = inactive; . = no result shown; + = active, no number. Shown is part of a subset that was picked to be rich in hits. Rule as the data show it: active = inhibition above about 50%; inactive = the rest.
SMILES,Pf apPOL block,mHTT CaM bind
COc1ccc(-c2nnc(NC(=O)CCCS(=O)(=O)Cc3ccccc3)o2)c(OC)c1,-,-
O=C(c1ccc(F)cc1)N1CCN(c2ccccc2)CC1,-,-
Cc1ccc(Cl)cc1N1CCN(C(=O)C2Oc3ccccc3NC2=O)CC1 (stereo unspecified),-,81.2
CN(C)c1ncncc1N1CCC(C(=O)N2CCC(Cc3ccccc3)CC2)CC1,-,50.5
CN(C)c1ncncc1N1CCC(C(=O)NCc2ccco2)CC1,-,-
OC(COc1ccc(F)cc1)CN1CCN(c2cccc(Cl)c2)CC1 (stereo unspecified),-,81
Cc1cccc(C(=O)NC2CCN(c3nnc4ccccn34)CC2)c1,-,-
COc1c2ccoc2nc2c(OC)c(OC3OC(CO)C(O)C(O)C3O)ccc12 (stereo unspecified),-,.
CCOc1nnc(-c2ccc(C)cc2)c2ccccc12,-,-
O=C1CSC(c2cccc([N+](=O)[O-])c2)N1c1ccc(Oc2ccccc2)cc1 (stereo unspecified),-,78
CC(=O)Nc1cc(C(=O)N2CCN(c3cc(C)ccc3C)CC2)c2ccc(C)nc2c1,-,100
CC12CCC(C1)C(C)(C)C2OCC(O)CN1CCN(c2cccc(C(F)(F)F)c2)CC1 (stereo unspecified),-,65
Brc1csc(CN2CCc3nc(Nc4ccccc4)ncc3C2)c1,-,-
Cc1ccc2nc(NC(=O)CSc3ccc(-c4ccco4)nn3)sc2c1,74,85
O=C(CSc1nc2ccc(NC(=O)c3ccccc3[N+](=O)[O-])cc2s1)Nc1ccccc1,-,-
COc1ccc(C2Oc3c(Br)cc(Br)cc3C=C2[N+](=O)[O-])cc1OC (stereo unspecified),-,69
CCn1nccc1C(=O)N1CCC(n2c(-c3ccoc3)nc3cccnc32)C1 (stereo unspecified),-,-
CC(C)CCNC(=O)C1CC(=O)OC12CCCCC2 (stereo unspecified),-,-
COc1ccccc1NC(=O)c1cc(S(=O)(=O)NCCc2ccc(Cl)cc2)ccc1F,-,-
Cc1ccc(N2CCN(Cc3ccc(C)o3)CC2)cc1,-,-
O=C(NCc1ccccc1)c1ccc(CN2C(=O)CSc3ccccc32)o1,-,-
COc1ccccc1C(NC(C)=O)c1cc(Cl)c2cccnc2c1O (stereo unspecified),-,71
CCn1cc2c3c(cccc31)CN(C(=O)c1cccc(OC)c1)CC2,-,69
NC(=O)CSc1ccc(-c2ccccn2)nn1,-,100
NCCNC(=O)c1c(O)c2cccc3c2n(c1=O)CC3,-,-
SMILES,Pf apPOL block,mHTT CaM bind
OCCN1CCN(C2C3CC4CC(C3)CC2C4)CC1 (stereo unspecified),62,-
COc1ccc(-c2oc(NC(=O)C(F)(F)F)c(C#N)c2-c2ccc(OC)cc2)cc1,-,63
CCCN1CCc2nc(SCc3ccccc3)[nH]c(=O)c2C1,-,-
CCCn1c(C(=O)N(C)Cc2ccccc2)cc2sc(Br)cc21,-,-
c1coc(CNc2ccc3c(c2)OCO3)c1,-,71.4
CC(=O)Nc1ccc(/C=C2\OC(=O)c3c2cc(C)[nH]c3=O)cc1,-,-
O=C(NCCc1cccs1)c1cccc(N2CCNC(c3ccccc3)C2)n1 (stereo unspecified),-,87
O=C(CN1CCN(C(=O)Nc2ccccc2)CC1=O)NC1CCCCCC1,-,-
O=C(O)c1cc(-c2ccccc2)nc2ccccc12,-,-
CCCC(=O)NC(c1cccc([N+](=O)[O-])c1)c1ccc2cccnc2c1O (stereo unspecified),-,99
O=C(Nc1nc(-c2ccccn2)cs1)c1cc(-c2ccco2)on1,-,100
Oc1ccc(I)cc1C=Nc1cc(Cl)ccc1O,-,-
CCOc1ccc(N2COc3ccc(OC)cc3C2)cc1,-,51.0
O=C(c1ccc(F)c(F)c1)N1CCC(CCOc2ccccc2F)CC1,-,-
O=C(Nc1cccc2ccc(-n3ccnc3)nc12)c1ccccc1Cl,-,61.8
Cc1ccc(C2=NN(C(=O)CN3CCOCC3)C(c3ccccc3C)C2)cc1C (stereo unspecified),-,51
Cc1c(Cl)c(C(F)(F)F)nn1CC(=O)Nc1cccc(Cl)c1,-,-
CCOc1ccccc1CN1CCC(N2CCCCC2)CC1,-,-
CCCCNC(=O)CCC1N=C2c3ccccc3N=C(SCc3ccc([N+](=O)[O-])cc3)N2C1=O (stereo unspecified),-,-
CC(=O)N1CCc2cc(N3CC(C(=O)Nc4ccccc4C(F)(F)F)CC3=O)ccc21 (stereo unspecified),-,-
Cc1cc(OCCNCCO)cc(C)c1Cl,-,-
O=C(Nc1ccc(N2CCN(C3CCCCC3)C2=O)nc1)c1cc(F)cc(F)c1,-,-
CCCNc1cc(N2CCC(CCC(=O)NC(CC)CC)CC2)ncn1,-,-
Cc1c(C)n(CC(O)CN2CCCCCC2)c2ccccc12 (stereo unspecified),-,-
CC1=NN(C(=O)c2ccccc2Cl)C(O)(c2ccc(Cl)cc2)C1 (stereo unspecified),-,-
SMILES,Pf apPOL block,mHTT CaM bind
C=CCc1cc(Cl)ccc1OCCCN1CCOCC1,-,-
COCC(=O)Nc1cc(OC)ccc1OC,-,-
CCOc1ccccc1NC(=O)C1c2cc(OC)c(OC)cc2C(=O)N2CCc3ccccc3C12 (stereo unspecified),-,54.0
Cc1c(C2CCN(C(=O)c3ccccc3Br)CC2)noc1N,-,-
C#CCOc1ccc(/C=N\n2cnnc2N/N=C/c2ccc(OCC#C)c(OC)c2)cc1OC,.,+
Cc1cc(C2CC(C(=O)NCc3cccnc3)CN(C(=O)NC(C)C)C2)ccc1F (stereo unspecified),-,67
O=C(COc1ccc(F)cc1)N1CCCCC1CCN1CCCCC1 (stereo unspecified),-,-
Cc1ccc(S(=O)(=O)N2CCCC(C)(C(=O)NCc3ccc(F)cc3)C2)c(C)c1 (stereo unspecified),-,-
O=C1Nc2ccc(S(=O)(=O)O)cc2C1=O,-,-
COCc1cc(=O)n2c(n1)N(Cc1ccccc1F)CC2,-,-
Cc1ccccc1C(=O)Nc1cccc(N=Cc2cc(Cl)cc([N+](=O)[O-])c2O)c1,-,-
COc1ccc(-c2ccc(N3C(c4ccsc4)=Cc4ccc(F)cc4C3c3c[nH]c4ccccc34)cc2)cc1 (stereo unspecified),-,82
COc1ccc(C2CC(c3cc(F)ccc3O)=NN2)c(OC)c1 (stereo unspecified),-,55.8
Cn1ccc2c(-c3ccc(F)nc3)cc3c(c21)C1CCC3C1 (stereo unspecified),-,-
CCC(=O)N(C)CC(=O)N1N=C(c2cccs2)CC1c1ccccc1 (stereo unspecified),-,-
COc1ccc(Cl)cc1NC(=O)c1cc(S(=O)(=O)N2CCCCCC2)ccc1F,-,-
COc1ccccc1CNS(=O)(=O)c1ccc2[nH]c3c(c2c1)CCCC3,-,64
CCOc1ccc(-c2[nH]nc3c2C(c2ccc(F)cc2)C(C#N)=C(N)O3)c(OCC)c1 (stereo unspecified),-,-

# Source: PubChem BioAssay (University of Kansas High Throughput Screening Laboratory)
